C8 TRAIL sens – caspase-8 TRAIL sensitization; NB7+C8 cells + TRAIL, ATPlite viability luminescence; inhibition (viability loss, TRAIL sensitization), % at 10 µM; 360,000 compounds, 1% hits; AID 624354;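 active = compounds causing at least 50% loss of cell viability in the single-dose screen, relative to plate controls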
SENP8 block-1 – SENP8 protease inhibition. inhibition, % at 10 µM. 330,000 compounds, 1.2% hits. Q96LD8. AID 2540. purified SENP8, Z-RLRGG-aminoluciferin cleavage, luminescence; in the data active = inhibition above about 50%
Target sequence (Q96LD8 whole entry, looked up): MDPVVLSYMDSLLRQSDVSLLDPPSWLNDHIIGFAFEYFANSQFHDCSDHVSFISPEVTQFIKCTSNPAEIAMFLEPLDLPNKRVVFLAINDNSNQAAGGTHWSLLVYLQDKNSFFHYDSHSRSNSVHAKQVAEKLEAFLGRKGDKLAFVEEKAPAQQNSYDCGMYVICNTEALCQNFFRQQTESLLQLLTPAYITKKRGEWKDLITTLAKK
SENP6 inh – blocks the human protease SENP6. Q9GZR1. Recombinant SENP6 catalytic domain, aminoluciferin luminescence. inhibition, % at 10 µM. 330,000 compounds, 1.8% hits;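 active = inhibition above about 50% at the single tested dose, limit read from the data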;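 also: plate controls were DMSO wells with enzyme for no effect and DMSO wells lacking enzyme for full effect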
SENP8 block-2 – SENP8 (human) protease inhibition. AID 602440. inhibition, % at 20 µM. 360,000 compounds, 0.64% hits. recombinant SENP8, Nedd8 substrate fluorescence. Q96LD8; in the data active = inhibition mostly above about 40%, no sharp cut-off; inactive = mostly below about 27%
PPC-1+TRAIL kill – compounds killing PPC-1 cancer cells with TRAIL present (potentiator screen, no TRAIL-free arm); PPC-1 cells + TRAIL, ATPLite viability luminescence; cell killing (% activity), % at 4 µM or 5 µM; 220,000 compounds, 0.41% hits; AID 1443;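 active = cell killing above 50% in the first pass at 4 µM, then a duplicate retest at 5 µM averaging 50% or more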;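 also: plate controls were cells with TRAIL plus DMSO for no effect and medium-only wells lacking cells for full effect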
SENP7 block – inhibitors of human SENP7 protease; recombinant SENP7, Z-RLRGG-aminoluciferin luminescence, 40 min; Q9BQF6; inhibition, % at 5 µM; 330,000 compounds, 1.5% hits;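 active = inhibition above about 50% at the single test dose, limit read from the data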;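 also: plate controls were DMSO with enzyme for no effect and no enzyme buffer wells for full effect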
Target sequence (Q9BQF6 706-1050 limits assumed): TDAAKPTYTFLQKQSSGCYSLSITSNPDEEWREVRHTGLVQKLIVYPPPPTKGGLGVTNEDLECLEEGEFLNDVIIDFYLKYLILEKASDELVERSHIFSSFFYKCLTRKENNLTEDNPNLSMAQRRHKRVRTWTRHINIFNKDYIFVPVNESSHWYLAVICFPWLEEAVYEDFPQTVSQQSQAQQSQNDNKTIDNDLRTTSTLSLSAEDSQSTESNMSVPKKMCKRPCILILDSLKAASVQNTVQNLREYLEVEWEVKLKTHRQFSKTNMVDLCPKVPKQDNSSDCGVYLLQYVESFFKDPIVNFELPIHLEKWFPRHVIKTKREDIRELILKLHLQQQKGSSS
SENP8 conf – human SENP8 inhibition, confirmed. shares compounds with SENP7 block. inhibition, % at 12.5 µM. Recombinant SENP8, Z-RLRGG-aminoluciferin luminescence, 60 min. 6,200 compounds, 40% hits;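 active = mean inhibition across replicates above about 50%, limit read from the data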
SENP6 confirm – human SENP6 inhibition, confirmed | inhibition, % at 12.5 µM | AID 488915 | shares compounds with SENP7 block | 6,200 compounds, 58% hits | recombinant SENP6, Z-RLRGG-aminoluciferin luminescence
SENP7 conf – human SENP7 inhibition, confirmed; shares compounds with SENP7 block; recombinant SENP7, Z-RLRGG-aminoluciferin luminescence, 40 min; inhibition, % at 12.5 µM; 6,200 compounds, 69% hits; AID 488917
Casp3 SENP sel – selectivity test for SENP inhibitors: human caspase-3 inhibition | shares compounds with SENP7 block | purified caspase-3, Z-DEVD-aminoluciferin luminescence, 60 min | inhibition, % at 12.5 µM | 6,200 compounds, 60% hits;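 active = mean inhibition above about 50%, limit read from the data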;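 also: plate controls were enzyme with DMSO for no effect and wells without caspase-3 for full effect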
Luc interf – luminescence interference (SENP counter-screen); shares compounds with SENP7 block; AID 488919; 6,200 compounds, 39% hits; Pre-incubated SENP8/Z-RLRGG-aminoluciferin, luciferase luminescence interference; inhibition, % at 12.5 µM;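 active = mean inhibition above about 50% when retested at one dose, limit read from the data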;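 also: plate controls were DMSO wells with completed reaction for no effect and substrate without enzyme for full effect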
Active calls of the source: *; · = not tested or not shown. Rows were chosen to be rich in hits. Some 3% of all compounds tested hit in one or more screens of this group.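 The calls were made as follows, unless noted: active = mean inhibition above about 50% in the one-dose retest (limit read from the data); inactive = the rest.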

SMILES	C8 TRAIL sens	SENP8 block-1	SENP6 inh	SENP8 block-2	PPC-1+TRAIL kill	SENP7 block	SENP8 conf	SENP6 confirm	SENP7 conf	Casp3 SENP sel	Luc interf
COc1ccc(OC(F)(F)F)cc1CC1(C)C(=O)Nc2ccc(-c3ccsc3)cc21 (stereo unspecified)	2	·	·	-14	·	·	·	·	·	·	·
Cc1cccc(NC(=O)c2c(O)c3ccccc3[nH]c2=O)c1	-1	-9	-1	-75	·	-1	·	·	·	·	·
c1ccc(C2CSc3ccccc3N2)cc1 (stereo unspecified)	-8	47	72*	-13	·	35	4	8	8	23	15
O=C(CCCNC(=O)c1ccc(Cl)cc1)Nc1ccccc1C(F)(F)F	-3	-11	-12	16	·	-5	·	·	·	·	·
Fc1cccc(C2NN=C(c3ccccc3)S2)c1 (stereo unspecified)	55*	52*	92*	-72	27	97*	29	54*	80*	65*	14
O=C(c1cc(-c2ccc(Cl)c(Cl)c2)on1)N1CCCCC1	0	14	35	10	18	57*	20	20	24	12	5
CC(C)(C)OC(=O)C[C@H]1C/C=C\C[C@H](CC(=O)N[C@H](CO)Cc2ccccc2)C(=O)N2CCC[C@H]2COC1=O	-5	-6	-14	14	·	6	·	·	·	·	·
Cc1ncsc1C(=O)Nc1nc2c(s1)CC(C)CC2 (stereo unspecified)	35	92*	96*	-78	40	98*	-4	72*	93*	84*	26
CCCc1nnc(NC(=O)CC(=O)Nc2ccccc2C(=O)O)s1	-10	43	61*	0	28	38	65*	61*	84*	87*	60*
COc1cc(NC(=O)CCl)ccc(=O)c1	15	·	·	7	·	·	·	·	·	·	·
COc1ccc2cc(-c3cccnc3)ncc2c1	32	40	53*	-154	·	58*	38	38	81*	73*	62*
CC(C)c1c(C(=O)N/N=C/C2CC=CCC2)nnn1-c1nonc1N (stereo unspecified)	2	5	5	10	·	-6	·	·	·	·	·
Cc1nnc(SCC(=O)NNC(=O)c2ccccc2)n1N	-8	2	-1	4	·	-3	·	·	·	·	·
Cc1cc(Cl)c(O)c(-n2nc3ccccc3n2)c1	17	20	27	15	7	71*	1	12	44	37	4
COc1ccc(CNC(=O)[C@H](C)NC(=O)C2CCN(S(=O)(=O)c3ccc(F)cc3)CC2)cc1	-2	-2	-15	5	·	-1	·	·	·	·	·
Cn1c(=O)[nH]c(=O)c2c1nc(N1CCN(CCO)CC1)n2Cc1ccccc1	-13	-2	-8	10	·	-1	·	·	·	·	·
O=C(COc1ccccc1)N=C1SC2CS(=O)(=O)CC2N1c1ccccc1F (stereo unspecified)	-20	-4	3	9	·	-11	·	·	·	·	·
Cc1cccc(-c2cc3nc(-c4ccccc4)cc(=O)n3[nH]2)c1	44*	88*	89*	-292	·	51*	14	74*	27	17	5
CC(=O)c1ccc(NC(=O)CC2Nc3cccc4cccc(c34)NC2=O)cc1 (stereo unspecified)	-2	50*	89*	-9	-5	56*	8	7	-6	-6	-13
COc1cccc(N2CC(C(=O)Nc3nnc(SCC(=O)Nc4ccc(NC(C)=O)cc4)s3)CC2=O)c1 (stereo unspecified)	-17	2	0	8	·	-1	·	·	·	·	·
Fc1ccc(-c2cn3cc(C(F)(F)F)cc(Cl)c3n2)cc1	20	34	75*	-150	24	82*	59*	77*	86*	58*	46
O=C(N/N=C/c1c(Cl)cccc1Cl)c1n[nH]c2c1CCCC2	18	68*	28	13	11	71*	13	72*	92*	80*	7
O=C1/C(=C/c2cccs2)Cc2ccccc21	0	84*	91*	7	-5	92*	83*	91*	99*	87*	70*
O=C(NCc1ccccc1)c1cc2ccc(O)cc2oc1=O	-11	97*	95*	-489	·	96*	98*	98*	102*	98*	97*
Cc1ccc(C(=O)C=Cc2ccc3c(c2)OCO3)c(C)c1	2	·	·	-34	·	·	·	·	·	·	·
SMILES	C8 TRAIL sens	SENP8 block-1	SENP6 inh	SENP8 block-2	PPC-1+TRAIL kill	SENP7 block	SENP8 conf	SENP6 confirm	SENP7 conf	Casp3 SENP sel	Luc interf
N=c1oc2cc(O)ccc2cc1C(=O)Nc1ccc(F)cc1	27	92*	96*	-292	·	98*	91*	94*	100*	84*	62*
O=c1c2ccccc2nc2sc3ccccc3n12	32	74*	79*	-74	5	87*	58*	56*	70*	72*	31
Cc1cc(=O)n(-c2ccc(C(=O)O)cc2)[nH]1	-4	-4	6	20	15	1	·	·	·	·	·
COc1ccc(C(=O)Nc2nc3ccccc3[nH]2)cc1	91*	93*	97*	2	·	97*	8	95*	101*	96*	60*
C=CCn1c(/N=C/c2ccc(N(C)C)cc2)nc2ccccc21	-3	71*	77*	6	0	6	81*	78*	94*	75*	85*
Cc1ccc(COc2ccc(/C=N/O)cc2)cc1	9	45	70*	2	9	57*	71*	70*	86*	48	47
Clc1ncccc1-c1nnn(-c2ccccc2)n1	35	86*	91*	10	42	89*	88*	90*	99*	92*	88*
COc1ccc(C(=O)c2c(C(F)(F)F)oc3c2C(=O)c2ccccc2C3=O)cc1OC	95*	60*	58*	63*	40	45	10	79*	32	78*	1
COC(=O)c1ccc(-c2nc(-c3cccs3)no2)cc1	58*	87*	92*	5	34	98*	78*	88*	89*	88*	38
Cc1cc(C)c(C(=O)Cn2nc(C(=O)O)c3ccccc3c2=O)cc1C	11	-7	-5	24	4	7	·	·	·	·	·
COCCn1c(C)cc(C(=O)CSc2nnc(C)s2)c1C	50*	10	46	19	39	50*	41	38	80*	81*	56*

Screening data: PubChem BioAssay, Sanford-Burnham Center for Chemical Genomics
